The text below walks through data of the supplement of paper PMC13380429.

SMILES strings stand for the structures.

Assay [1] deals with Vero E6 infected with SARS-CoV-2. Put plainly: morphology score (similarity to uninfected cells); higher = more like uninfected cells. The following applies: 24 h.
For assay [2] the test system is unchanged. The assay is described as follows: SARS-CoV-2 infection rate relative to infected DMSO; higher = more infection, active = 60 or less. The following applies: 24 h.

In assay [1], `C#CCN[C@@H]1CCc2ccccc21` [rasagiline] (10 µM) gave a morphology score of 0.0975. Besides, in assay [2], the SARS-CoV-2 infection rate is 115% (inactive).
On to `COc1ccc(C(Cl)=C(c2ccc(OC)cc2)c2ccc(OC)cc2)cc1` [chlorotrianisene] (10 µM), for which, in assay [1], the morphology score was 0.0843. Further, the SARS-CoV-2 infection rate in assay [2] was 95.5% (inactive).
Consider `Oc1nc(O)c2nc(O)[nH]c2n1` [uric-acid] (10 µM), for which the morphology score in assay [1] is -0.0319. In assay [2], the SARS-CoV-2 infection rate was 106% (inactive).
For `CCO/N=C(\C(=O)N[C@@H]1C(=O)N2C(C(=O)[O-])=C(Sc3nc(-c4cc[n+](C)cc4)cs3)CS[C@H]12)c1nsc(NP(=O)(O)O)n1` [ceftaroline-fosamil] (10 µM), the morphology score in assay [1] was 0.242. The SARS-CoV-2 infection rate in assay [2] is 87.5% (inactive).
As for `Cc1cc(=O)n(-c2ccccc2)n1C` [phenazone] (10 µM), the morphology score in assay [1] is -0.0495. Moreover, in assay [2], the SARS-CoV-2 infection rate was 108% (inactive).
In assay [1], `CC#CCC(C)[C@H](O)/C=C/[C@@H]1[C@H]2C/C(=C/CCCC(=O)O)C[C@H]2C[C@H]1O` (stereo partly drawn) [iloprost] (10 µM) showed a morphology score of 0.0115. Moreover, the SARS-CoV-2 infection rate in assay [2] is 108% (inactive).
`CN[C@@H](C)CCC=C(C)C` [isometheptene-mucate] (10 µM): the morphology score in assay [1] is -0.0576. Further, in assay [2], the SARS-CoV-2 infection rate was 109% (inactive).
As for `CC(=O)OCC(=O)[C@@]1(O)CC[C@H]2[C@@H]3CCC4=CC(=O)CC[C@]4(C)[C@H]3C(=O)C[C@@]21C` [cortisone-acetate] (10 µM), in assay [1], the morphology score is -0.0698. Also, the SARS-CoV-2 infection rate in assay [2] is 87.5% (inactive).
In assay [1], `CC(=O)/N=c1/[nH]c(C)c(-c2ccc(Cl)c(S(=O)(=O)NCCO)c2)s1` (0.833333 µM) had a morphology score of 0.335. The SARS-CoV-2 infection rate in assay [2] is 104% (inactive).
For `NC(=O)Nc1sc(-c2ccc(F)cc2)cc1C(N)=O` (0.833333 µM), the morphology score in assay [1] is 0.0683. For the same compound, the SARS-CoV-2 infection rate in assay [2] was 95.5% (inactive).
The corresponding values for `CNC(C)(C)Cc1ccccc1` [mephentermine] (10 µM) are -0.196 and 117% (inactive).
In the case of `Cc1cc(N2CCN([C@@H]3CN[C@H](C(=O)N4CCSC4)C3)CC2)n(-c2ccccc2)n1` [teneligliptin] (10 µM), the morphology score in assay [1] stood at 0.062. The SARS-CoV-2 infection rate in assay [2] was 112% (inactive).
In the same order, the values of `CCc1c(C(=O)NCCc2ccc(N3CCCCC3)cc2)[nH]c2ccc(Cl)cc12` (10 µM) are -0.0889 and 124% (inactive).
`O=C(O)c1cc(-c2ccc(F)cc2F)ccc1O` [diflunisal] (10 µM) displayed a morphology score in assay [1] of -0.15. Further, in assay [2], the SARS-CoV-2 infection rate is 110% (inactive).
With `Nc1nc2c(cnn2CCc2ccccc2)c2nc(-c3ccco3)nn12` (10 µM), the morphology score in assay [1] is -0.139. Moreover, the SARS-CoV-2 infection rate in assay [2] was 112% (inactive).
Regarding `CCO[C@@H](Cc1ccc(OCCn2c(C)ccc2-c2ccc(SC)cc2)cc1)C(=O)O` [saroglitazar] (10 µM), the morphology score in assay [1] is 0.336. In addition, the SARS-CoV-2 infection rate in assay [2] was 92% (inactive).
In assay [1], `CC(C(=O)O)c1ccc2c(c1)Cc1ccccc1-2` (stereo not drawn) [cicloprofen] (10 µM) had a morphology score of -0.0564. For the same compound, in assay [2], the SARS-CoV-2 infection rate was 100% (inactive).
In turn, `CC(=O)OCC(CCn1cnc2cnc(N)nc21)COC(C)=O` [famciclovir] (10 µM) returned a morphology score in assay [1] of 0.139. Moreover, in assay [2], the SARS-CoV-2 infection rate is 102% (inactive).
The corresponding values for `CN(C)c1nc(N)c(C(=O)Nc2cccnc2)nc1Cl` (10 µM) are 0.226 and 79% (inactive).
Compound `Sc1ncnc2nc[nH]c12` [mercaptopurine] (0.833333 µM) yielded a morphology score in assay [1] of 0.0241. Further, the SARS-CoV-2 infection rate in assay [2] is 108% (inactive).
In the same order, the values of `CC(C)C(N)=O` [isobutyramide] (10 µM) are 0.073 and 111% (inactive).
Compound `Cc1ccc(NC(=O)c2cccc(N(C)C)c2)cc1NC(=O)c1ccc(O)cc1` (10 µM) had a morphology score in assay [1] of -0.0598. Further, the SARS-CoV-2 infection rate in assay [2] is 97.5% (inactive).
On to `CCCCCCCCCCCCCCCCCCN(CCCCCCCCCCCCCCCCCC)CCCN(CCO)CCO` [avridine] (10 µM), for which the morphology score in assay [1] was determined as 0.0689. Moreover, in assay [2], the SARS-CoV-2 infection rate was 102% (inactive).
The corresponding values for `NC(=O)C1=CN([C@@H]2O[C@H](COP(=O)(O)OP(=O)(O)OC[C@H]3O[C@@H](n4cnc5c(N)ncnc54)[C@H](OP(=O)(O)O)[C@@H]3O)[C@@H](O)[C@H]2O)C=CC1` (10 µM) are -0.0816 and 106% (inactive).
In turn, `CN(CC(=O)O)C(=N)N` [creatine] (10 µM) returned a morphology score in assay [1] of 0.0148. In addition, the SARS-CoV-2 infection rate in assay [2] is 113% (inactive).
Regarding `COc1ccc(-n2[nH]c3c4c(ncc3c2=O)CCCCC4)cc1` (10 µM), in assay [1], the morphology score amounted to 0.194. Further, the SARS-CoV-2 infection rate in assay [2] was 96% (inactive).
Take `O=C(/C=C/c1ccc(O)c(O)c1)OCCc1ccccc1` [caffeic-acid-phenethyl-ester] (10 µM): the morphology score in assay [1] was -0.0125. The SARS-CoV-2 infection rate in assay [2] was 79% (inactive).
Compound `N#Cc1ccccc1-c1cc(-c2ccccn2)cn(-c2ccccc2)c1=O` [Perampanel] (10 µM) returned a morphology score in assay [1] of 0.11. Further, the SARS-CoV-2 infection rate in assay [2] is 90.5% (inactive).
In assay [1], `Fc1ccc2nc(CCC#Cc3ccccn3)cn2c1` [dipraglurant] (10 µM) returned a morphology score of 0.0385. Also, the SARS-CoV-2 infection rate in assay [2] was 103% (inactive).
In turn, `Cc1ccccc1C(=O)Nc1ccc(C(=O)N2CCCC(N(C)C)c3ccccc32)cc1` (stereo not drawn) [mozavaptan] (0.833333 µM) came in with a morphology score in assay [1] of 0.0205. Moreover, the SARS-CoV-2 infection rate in assay [2] is 117% (inactive).
In turn, `C1CCC(/N=C(\NC23CC4CC(CC(C4)C2)C3)N2CCOCC2)CC1` (10 µM) had a morphology score in assay [1] of -0.0395. In addition, the SARS-CoV-2 infection rate in assay [2] was 110% (inactive).
Consider `CCOc1ccccc1OCC1CNCCO1` (stereo not drawn) [viloxazine] (10 µM), for which, in assay [1], the morphology score was 0.0033. Further, the SARS-CoV-2 infection rate in assay [2] was 112% (inactive).
Compound `Cc1ccc(Nc2c(F)cccc2Cl)c(CC(=O)O)c1` [lumiracoxib] (10 µM) came in with a morphology score in assay [1] of 0.182. In addition, the SARS-CoV-2 infection rate in assay [2] was 109% (inactive).
For `NC(=O)CN1CC[C@@H](NC(=O)[C@@H]2CCCN2)C1=O` (10 µM), the morphology score in assay [1] turned out to be 0.096. In addition, in assay [2], the SARS-CoV-2 infection rate is 110% (inactive).
As for `CNCc1ccc(C)c(NC(=O)c2ccc(Nc3nc(-c4ccccc4)c4ccccc4n3)cc2)c1` (0.833333 µM), in assay [1], the morphology score worked out at 0.213. Moreover, in assay [2], the SARS-CoV-2 infection rate was 98% (inactive).
In the same order, the values of `CC(C)(C)CC(=O)Nc1c(F)cc(C(=O)/N=c2\sccn2COP(=O)(O)O)cc1F` (10 µM) are 0.0762 and 93.5% (inactive).
The compound `Cc1ncc(CSSCc2cnc(C)c(O)c2CO)c(CO)c1O` [pyritinol] (10 µM) came in with a morphology score in assay [1] of 0.0152. Moreover, in assay [2], the SARS-CoV-2 infection rate is 100% (inactive).
The corresponding values for `O=C(Nc1ccc(Cl)cc1)Nc1cccc(-c2cccc(N3CCCC3)n2)c1` (10 µM) are 0.00797 and 92.5% (inactive).
In turn, `Cc1cccc(NC(=O)N[C@@H]2N=C(c3ccccc3)c3ccccc3N(C)C2=O)c1` (10 µM) displayed a morphology score in assay [1] of 0.0212. Moreover, the SARS-CoV-2 infection rate in assay [2] is 106% (inactive).
`CC1CCN(CC[C@H]2CCCN2S(=O)(=O)c2cccc(O)c2)CC1` (10 µM) gave a morphology score in assay [1] of 0.0739. For the same compound, the SARS-CoV-2 infection rate in assay [2] is 102% (inactive).
In the same order, the values of `S=C(S)N1CCCC1` [pyrrolidine-dithiocarbamate] (0.833333 µM) are 0.106 and 98% (inactive).
Compound `Oc1cc(Cl)ccc1Oc1ccc(Cl)cc1Cl` [triclosan] (10 µM) returned a morphology score in assay [1] of 0.237. Moreover, in assay [2], the SARS-CoV-2 infection rate was 95% (inactive).
`CN1CCN(C(=O)c2cc3cc(Cl)ccc3[nH]2)CC1` (10 µM): the morphology score in assay [1] was -0.00911. For the same compound, the SARS-CoV-2 infection rate in assay [2] was 111% (inactive).
In assay [1], `CC(O)c1cc(C(=O)N[C@@H](C)Cn2ccc(-c3ccc(C#N)c(Cl)c3)n2)n[nH]1` (stereo partly drawn) (10 µM) had a morphology score of 0.201. The SARS-CoV-2 infection rate in assay [2] is 106% (inactive).
In the same order, the values of `O=C(Nc1nc2ccc(NC(=O)C34CC5CC(CC(C5)C3)C4)cc2s1)c1ccccc1` (0.833333 µM) are -0.0802 and 105% (inactive).
On to `COC(=O)C1=C(C)NC(C)=C(C(=O)OC)C1c1ccccc1[N+](=O)[O-]` [nifedipine] (10 µM), for which the morphology score in assay [1] was -0.0637. Besides, the SARS-CoV-2 infection rate in assay [2] was 106% (inactive).
`Cc1cccc(Nc2ccncc2S(=O)(=O)NC(=O)NC(C)C)c1` [torasemide] (10 µM) registered a morphology score in assay [1] of 0.215. Moreover, in assay [2], the SARS-CoV-2 infection rate is 102% (inactive).
In the same order, the values of `CCC(=O)O[C@]1(C(=O)CO)CC[C@H]2[C@@H]3CCC4=CC(=O)CC[C@]4(C)[C@H]3CC[C@@]21C` (10 µM) are 0.188 and 102% (inactive).
Compound `Cc1c(C)c2c(c(C)c1OC(=O)CCC(=O)O)CC[C@@](C)(CCC[C@H](C)CCC[C@H](C)CCCC(C)C)O2` [D-alpha-tocopheryl-succinate] (10 µM) returned a morphology score in assay [1] of 0.0385. The SARS-CoV-2 infection rate in assay [2] is 101% (inactive).
On to `Cc1cccc(Oc2cnc(=O)[nH]c2)c1` [tolimidone] (10 µM), for which the morphology score in assay [1] amounted to 0.147. In addition, in assay [2], the SARS-CoV-2 infection rate is 106% (inactive).
In turn, `Nc1ncnc2c1c(-c1ccc(Oc3ccccc3)cc1)nn2C1CCCC1` (10 µM) displayed a morphology score in assay [1] of -0.00746. For the same compound, the SARS-CoV-2 infection rate in assay [2] is 122% (inactive).
In the case of `COc1ccc2[nH]c(C(=O)c3ccccc3)cc2c1` (0.833333 µM), the morphology score in assay [1] is -0.112. The SARS-CoV-2 infection rate in assay [2] is 110% (inactive).
In assay [1], `CCC/C=C1\OC(=O)C2=C1CCC=C2` [ligustilide] (10 µM) came in with a morphology score of 0.0279. Moreover, the SARS-CoV-2 infection rate in assay [2] was 108% (inactive).
In the same order, the values of `COC(c1ccccc1)(c1ccccc1)[C@H](Oc1nc(C)cc(C)n1)C(=O)O` [ambrisentan] (10 µM) are -0.0233 and 104% (inactive).
Compound `O=c1[nH]c(=O)n([C@H]2C[C@H](O)[C@@H](CO)O2)cc1C(F)(F)F` [trifluridine] (0.833333 µM) registered a morphology score in assay [1] of 0.175. The SARS-CoV-2 infection rate in assay [2] is 101% (inactive).
Consider `O=[N+]([O-])c1cc(O)c(O)c([N+](=O)[O-])c1` (10 µM), for which the morphology score in assay [1] was determined as 0.123. In assay [2], the SARS-CoV-2 infection rate was 101% (inactive).
In the same order, the values of `CC(=O)NC1N=C(c2ccccc2)c2ccccc2NC1=O` (stereo not drawn) (10 µM) are 0.189 and 105% (inactive).
In the case of `N#CC[C@@H](C1CCCC1)n1cc(-c2ncnc3[nH]ccc23)cn1` [ruxolitinib-(S)] (10 µM), in assay [1], the morphology score is 0.62. In addition, the SARS-CoV-2 infection rate in assay [2] is 105% (inactive).
In the case of `CN1CCc2c(c3ccccc3n2Cc2ccccc2)C1` [mebhydrolin] (10 µM), in assay [1], the morphology score came out at 0.242. Moreover, the SARS-CoV-2 infection rate in assay [2] was 104% (inactive).
